Assay outcomes from PubChem.
SSB-PriA inh = inhibitors of Klebsiella pneumoniae PriA binding to SSB C-terminal tail; 430,000 tested, 0.6% active; AlphaScreen SSBct-PriA binding, biotinylated peptide; inhibition, % at 33 µM; in the data active = inhibition mostly above about 37%, no sharp cut-off; inactive = mostly below about 20%;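 note: plate controls were negative control peptide for no effect and reference peptide for full effect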
ugtP null kill = growth inhibition of S. aureus ugtP deletion strain. S. aureus RN4220 ugtP deletion, OD600 growth, 16 h. 330,000 tested, 0.54% active. growth inhibition, % (no concentration beside the values); in the data active = growth inhibition above about 68%;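 note: plate controls were untreated wells for no effect and antibiotic for full effect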
Sa RN4220 lethal = kills Staphylococcus aureus RN4220; S. aureus RN4220 growth, OD600, 16 h; 330,000 tested, 0.33% active; inhibition, % (no concentration beside the values); AID 1259311; in the data active = inhibition above about 85%;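 note: plate controls were untreated cells for no effect and reference antibiotic for full effect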
CCHF vOTU inh-1 = blocks the CCHF virus ovarian tumor domain protease; 370,000 tested, 0.55% active; AID 651958; inhibition, % at 11.5 µM; CCHFV vOTU protease, Pep-AMC fluorescence; note: 0% = vehicle wells with enzyme and 100% = no enzyme wells
VHR inh abs = inhibitors of human VHR1 phosphatase (DUSP3) | P51452 | recombinant VHR phosphatase, pNPP absorbance | inhibition, % at 13.3 µM | 290,000 tested, 0.52% active | AID 1654; in the data active = inhibition above about 50%
Target sequence (P51452 whole entry, looked up): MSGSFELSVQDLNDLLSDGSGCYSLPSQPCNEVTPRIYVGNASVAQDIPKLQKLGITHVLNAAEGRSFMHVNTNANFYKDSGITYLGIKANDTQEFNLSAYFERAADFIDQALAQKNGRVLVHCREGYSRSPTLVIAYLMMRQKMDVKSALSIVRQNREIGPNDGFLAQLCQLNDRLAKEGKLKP
CCHF vOTU inh-2 = confirmation of CCHF virus vOTU protease inhibitors; shares compounds with CCHF vOTU inh-1; Recombinant CCHFV vOTU, Pep-AMC fluorescence; inhibition, % at 11.5 µM; 1,900 tested, 17% active
* hit, by the source's call; . = not tested or not shown. In the library only some 1.5% were active in any assay of this set; here they are far more common. Cut-off read from the data, not from the text of the source, unless noted: active = inhibition above about 30%; inactive = the rest.

SMILES | SSB-PriA inh | ugtP null kill | Sa RN4220 lethal | CCHF vOTU inh-1 | VHR inh abs | CCHF vOTU inh-2
CS(=O)(=O)C1=NN2C(=N)/C(=C\c3ccc(OC(=O)c4ccco4)cc3)C(=O)N=C2S1 | 0 | 5 | 10 | 0 | -26 | .
Cc1[nH][nH]c(=O)c1C(c1ccc(-c2cccc(C(=O)O)c2)o1)c1c(C)[nH][nH]c1=O | -6 | 2 | 1 | 40* | 30 | -14
CCc1cccc(NC(=O)CN(C)S(=O)(=O)c2cccc3nsnc23)c1 | -7 | -6 | 4 | 36* | -9 | -3
O=C(NC(=S)Nc1ccccc1N1CCCC1)c1cccs1 | 1 | -4 | -1 | 37* | -18 | 38*
Cc1ccc(NC(=O)CSc2cc(-n3cccn3)ncn2)c(F)c1 | -5 | . | . | . | . | .
CCOCCCNC(=O)C1CCCN(S(=O)(=O)c2cccc3nsnc23)C1 (stereo not given) | -2 | . | . | 1 | 2 | .
CCC(CO)Oc1cc(NCc2ccc(C)c(C)c2)c2ncn(C(C)C)c2c1 (stereo not given) | 36 | 12 | 2 | 12 | . | .
O=c1c(O)c(-c2ccc(O)cc2)oc2cc(O)cc(O)c12 | 8 | -10 | 1 | 31* | . | -2
CC(NC(=O)c1coc(NC(=O)C2CCC2)n1)c1ccccc1 (stereo not given) | 11 | . | . | . | . | .
CCCN(CC(=O)Nc1ccccc1OC)C(=O)c1ccc2[nH]c3c(c2c1)CC(C)CC3 (stereo not given) | -9 | -25 | -3 | 38* | . | 10
Cc1oc2c(c1C(=O)O)C(=O)c1ccccc1C2=O | 6 | 8 | 13 | 67* | 6 | 78*
CSc1ccc(Oc2cccc3c2S(=O)(=O)N(C2CC2)C[C@@H](COCc2ccccc2)O3)cc1C | . | . | . | -2 | . | .
O=C1C(=NO)CCc2ccccc21 | 2 | . | . | 69* | . | 82*
COc1cc(C(=O)Nc2cc(=O)n(C)c(=O)n2C)cc(OC)c1OC | -9 | . | . | . | . | .
CN(c1ccsc1C(=O)Nc1cccc(OC(F)(F)F)c1)S(=O)(=O)c1ccccc1 | -12 | . | . | . | . | .
CCOC(=O)C1=C(COC(=O)c2ccc([N+](=O)[O-])s2)NC(=O)NC1C (stereo not given) | 1 | 2 | 15 | 100* | . | 76*
O=[N+]([O-])c1ccc(-[n+]2c(-c3ccccc3)cc(-c3ccccc3)cc2-c2ccccc2)cc1 | -8 | -5 | -1 | 0 | -20 | .
CCCn1c(O)c(N=NC(=O)CNC(=O)/C=C/c2ccc(OC)cc2)c2ccccc21 | -7 | -1 | 1 | 21 | 12 | .
Cn1c(C(F)(F)F)nn(CCNC(=O)NCc2cccs2)c1=O | 0 | . | . | . | . | .
CCOC(=O)C1=C(CNC(C)(C)CC(C)(C)C)NC(=O)NC1c1cccc([N+](=O)[O-])c1 (stereo not given) | 2 | 5 | 5 | 31* | 15 | 13
CN=c1scc(-c2ccccc2F)n1N=C(C)c1cccnc1 | 32 | -6 | 2 | . | . | .
Cc1ccc(OCc2cc(C(=O)N3CCC(C(O)C(C)C)CC3)no2)cc1C (stereo not given) | -5 | -3 | 4 | 33* | -15 | -9
O=C(c1ccc(S(=O)(=O)N2CCCCC2)cc1)N1CCc2ccccc2C1 | -6 | 4 | 18 | -15 | 9 | .
COc1cccc(Oc2ccc(S(=O)(=O)N3CCCC3)cc2[N+](=O)[O-])c1 | 4 | . | . | 34* | 12 | -12
CN1CCN(NC(=O)CCN2C(=O)/C(=C\c3ccccc3Cl)SC2=S)CC1 | -1 | . | . | . | . | .
SMILES | SSB-PriA inh | ugtP null kill | Sa RN4220 lethal | CCHF vOTU inh-1 | VHR inh abs | CCHF vOTU inh-2
O=C(Cc1cccs1)NCCC(O)c1cccs1 (stereo not given) | -8 | . | . | . | . | .
NC1=C(Br)C(=O)c2ncccc2C1=O | 5 | . | . | 107* | . | 94*
Cc1ccc2c(CC(=O)OCc3cc(=O)n4c(n3)sc3ccccc34)coc2c1 | -5 | -7 | -2 | 12 | 11 | .
O=C(NCCc1ccccc1)Nc1ccc(Cl)c(Cl)c1 | -7 | . | . | . | . | .
O=C(Nc1nnc(Cc2cccs2)o1)c1cccs1 | 29 | . | . | . | . | .
CC(=O)Oc1cc(C)c(Cl)c2c(OC(C)=O)cc(C(C)=O)c(O)c12 | . | . | . | 32* | . | 18
CC1CN(Cc2ccccc2)C(=S)N(c2ccccc2)C1=O (stereo not given) | -7 | 2 | 5 | 32* | . | -17
